Test results taken from article PMC5540273 (PLoS ONE, 2017).

Tests used:
Conditions in all cases: concentration: 1 μM,replicates: in singlicate; n = 1
CLK2 = system: CLK2
CLK3 = system: CLK3
CLK4 = system: CLK4
CSF1R-autoinhibited = system: CSF1R-autoinhibited
CSF1R = system: CSF1R
CSK = system: CSK
CSNK1A1L = system: CSNK1A1L
CSNK1A1 = system: CSNK1A1
CSNK1D = system: CSNK1D
CSNK1E = system: CSNK1E
CSNK1G1 = system: CSNK1G1
CSNK1G2 = system: CSNK1G2
CSNK1G3 = system: CSNK1G3
CSNK2A1 = system: CSNK2A1
CSNK2A2 = system: CSNK2A2
CTK = system: T1, CTK
T1 construct: gene MATK

DAPK1 = system: DAPK1
DAPK2 = system: DAPK2
DAPK3 = system: DAPK3
DCAMKL1 = system: T2, DCAMKL1
T2 construct: gene DCLK1
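Also: KINOMEscan kinase panel screen.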

Compound	%Inh (CLK2) [%]	%Inh (CLK3) [%]	%Inh (CLK4) [%]	%Inh (CSF1R-autoinhibited) [%]	%Inh (CSF1R) [%]	%Inh (CSK) [%]	%Inh (CSNK1A1L) [%]	%Inh (CSNK1A1) [%]	%Inh (CSNK1D) [%]	%Inh (CSNK1E) [%]	%Inh (CSNK1G1) [%]	%Inh (CSNK1G2) [%]	%Inh (CSNK1G3) [%]	%Inh (CSNK2A1) [%]	%Inh (CSNK2A2) [%]	%Inh (CTK) [%]	%Inh (DAPK1) [%]	%Inh (DAPK2) [%]	%Inh (DAPK3) [%]	%Inh (DCAMKL1) [%]
Cl.Oc1cc(-c2nc(-c3ccccc3)[nH]c2-c2ccncc2)ccc1Cl [SB-386023]	0	24	11	0	2	1	25	41	71	77	0	0	16	11	30	38	0	0	0	34
CN(C)CCOc1ccc(-c2cc(-c3c[nH]nc3-c3ccccn3)ccn2)cc1 [GW835314]	0	5	18	0	6	88	3	11	25	31	14	9	65	0	3	48	13	0	0	0
NC(=O)c1cc(-c2ccccc2)cc2c(C3CCNCC3)c[nH]c12 [GSK301362]	3	14	25	0	53	0	20	0	50	72	3	0	19	31	20	4	23	9	40	14
CC(C)Nc1cc(-c2ccc3c(N)n[nH]c3c2)nc(N)n1 [GSK2221681]	44	23	63	0	4	0	5	18	34	22	0	2	19	13	28	0	30	42	51	7
Cc1ccc(-n2nc(C(C)(C)C)cc2NC(=O)Nc2ccc(OCCN3CCOCC3)c3ccccc23)cc1 [GW839464]	9	5	0			3	7	0	1	10	1	0	19	0	4	0	4	1	20	21
Cc1cc2cn[nH]c2cc1-c1cccc2c(N)c(C(N)=O)nnc12	11	15	0	0	6	98.3	35	34	22	30	12	13	12	19	5	80	9	3	32	71
Nc1nc(Nc2ccccc2)cc(-c2ccc3c(N)n[nH]c3c2)n1 [GSK2225749]	40	0	80	0	0	0	10	21	15	0	2	0	13	34	24	0	34	49	62	12
Cc1occc1-c1nc(N)c(OC[C@@H](N)Cc2c[nH]c3ccccc23)cc1-c1cc2c(C)n[nH]c2cn1 [GSK1660450]	97.5	80	97.6	0	18	0	71		96.6	99.7	79	74	83	76	48	11	64	69	59	24
CN(C)CC(O)COc1ccc(Nc2nccc(-c3cnn4nc(N5CCOCC5)ccc34)n2)cc1 (stereo not drawn) [GW767488]	96.6	11	88	15	32	24	15	92.2	41	29	16	50	10	97.1	98.7	1	59	46	68	72
